From doi:10.1101/2024.03.05.583629 come the findings set out here.

The target in assay [1] is pT7_6His-AlfaTag-HOXD13 (human, UniProt P35453 263-343). Put plainly: PADIT-seq. The note with it: dsDNA, one strand shown.
Assay [2] deals with pT7_6His-AlfaTag-ZIF268 (human, UniProt P18146 335-423). Put plainly: PADIT-seq. The note with it: dsDNA, one strand shown.

Sequence of pT7_6His-AlfaTag-HOXD13 (P35453 263-343): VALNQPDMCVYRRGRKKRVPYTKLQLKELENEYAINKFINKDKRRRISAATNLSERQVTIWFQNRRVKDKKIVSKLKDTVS

For the sequence “CTCGAGGATATCAAGATCTGGCCTCGGCATTTTATACGGAACCTCTAGCTAGCCGACTCACTATAGGGATAATCGCCCTGAGCAAAGACC”, the binding signal turned out to be 2.61 ± 0.0763 log2FC in assay [1] and 0.0469 ± 0.0817 log2FC in assay [2].
For the sequence “CTCGAGGATATCAAGATCTGGCCTCGGCTTTTTAGAAGGAACCTCTAGCTAGCCGACTCACTATAGGGATAATCGCCCTGAGCAAAGACC”, the binding signal in assay [1] amounted to 0.559 ± 0.108 log2FC; in assay [2], 0.0735 ± 0.104 log2FC.
On the same counts, the results for “CTCGAGGATATCAAGATCTGGCCTCGGCGCGTGGCATGGAACCTCTAGCTAGCCGACTCACTATAGGGATAATCGCCCTGAGCAAAGACC” are -1.09 ± 0.127 log2FC and 0.0324 ± 0.101 log2FC.
The corresponding values for “CTCGAGGATATCAAGATCTGGCCTCGGCGCGATTGCGGGAACCTCTAGCTAGCCGACTCACTATAGGGATAATCGCCCTGAGCAAAGACC” are -0.695 ± 0.114 log2FC and 0.187 ± 0.0941 log2FC.
